Measurements published in PubChem BioAssay AID588342 (National Center for Advancing Translational Sciences (NCATS), 2011).
In all, about 360,000 compounds went through this assay and about 25,000 (6.9%) were called active. Not shown: some 9% with an inconclusive outcome. The call rests on the fitted dose curve; in most records, active means well fitted inhibition curve with a large enough effect; inconclusive means small, poorly fitted or top-dose-only effect; inactive means flat fitted curve, though single readings scatter. What follows is part of a selection rich in actives, with near analogues and random picks from the rest.

Molecular target: Luciferin 4-monooxygenase (Photinus pyralis) (UniProt P08659)
Sequence (P08659 whole entry, looked up): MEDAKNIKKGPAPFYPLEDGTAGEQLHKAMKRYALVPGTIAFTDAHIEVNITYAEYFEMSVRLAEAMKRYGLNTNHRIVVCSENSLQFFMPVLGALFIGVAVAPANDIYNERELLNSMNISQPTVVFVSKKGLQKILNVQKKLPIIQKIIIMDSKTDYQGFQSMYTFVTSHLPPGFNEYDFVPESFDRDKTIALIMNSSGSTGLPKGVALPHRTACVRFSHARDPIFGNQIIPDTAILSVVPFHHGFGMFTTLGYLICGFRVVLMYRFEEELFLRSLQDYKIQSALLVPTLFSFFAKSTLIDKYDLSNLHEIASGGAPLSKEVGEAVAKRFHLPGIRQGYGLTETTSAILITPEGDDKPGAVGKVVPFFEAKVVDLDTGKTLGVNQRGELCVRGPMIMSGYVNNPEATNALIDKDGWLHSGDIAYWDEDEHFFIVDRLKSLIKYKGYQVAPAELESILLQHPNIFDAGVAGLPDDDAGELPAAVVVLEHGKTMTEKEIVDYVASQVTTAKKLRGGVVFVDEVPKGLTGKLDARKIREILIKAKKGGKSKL
Experiment: qHTS profiling assay for firefly luciferase inhibitor/activator using purifed enzyme and Km concentrations of substrates (counterscreen for miR-21 project); further: nearly all actives have a fitted effect of over 55% in size;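 on activity change, negative = inhibition: plate controls were vehicle for no effect and reference inhibitor for full effect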
Details: purified FLuc, luminescence inhibition; series mostly up to 57.5 µM; activity change, negative = inhibition: at the top concentration
Summary of the method: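 Purified P. pyralis luciferase (10nM final) with 10uM D-luciferin and 10uM ATP (Km levels) in 50mM Tris acetate pH 7.5, 10mM Mg acetate, 0.01% Tween-20, 0.05% BSA; qHTS 6-point titration, ~60 µM downward; luminescence read.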
Potency means the concentration at half of the fitted maximal effect.

| Structure (SMILES) | activity change, negative = inhibition | Potency |
| --- | --- | --- |
| CCOC(=O)C1(Cc2ccccc2C)CCCN(C(=O)c2ccc(COC)o2)C1 (centres undefined) | – | 21.3 µM (active) |
| CCc1c(C)sc(NC(=O)C2c3ccccc3Oc3ccccc32)c1C(=O)OC(C)C | 0.745% (inactive) | – |
| CCC[C@H]1CCCC/C=C\CCCC(=O)OCCN1C(=O)OC(C)(C)C | 1.02% (inactive) | – |
| O=[N+]([O-])c1ccc2nc(-c3ccccn3)[nH]c2c1 | – | 12 µM (active) |
| COc1cc(/C=N/NC(=O)c2cccnc2)ccc1OC(=O)c1cccc(Br)c1 | 0.287% (inactive) | – |
| COc1ccc(-c2cc(=O)oc3cc(OCC(=O)N(C)C4CCS(=O)(=O)C4)ccc23)cc1 (centres undefined) | -5.21% (inactive) | – |
| Clc1cccc(N=C2NN=C(c3ccc4c(c3)OCCO4)CS2)c1 | – | 2.13 µM (active) |
| CC(C)(C)NC(=O)NCc1ccco1 | -2.22% (inactive) | – |
| Cc1cccc(-c2nc(SCc3ccc(Br)cc3)n3[nH]c(=O)cc3n2)c1 | -4.19% (inactive) | – |
| O=C(CSc1nccn1Cc1ccc(F)cc1)NCc1ccccc1 | 1.89% (inactive) | – |
| CCOC(=O)c1c(N)nn(C(=O)c2ccccc2)c1-c1ccccc1 | 0.583% (inactive) | – |
| COc1ccc2c(c1)C=C(C(=O)NCc1cc(Br)ccc1OC)CO2 | -6.57% (inactive) | – |
| COC(=O)Cc1csc(Nc2c(C)n(C)n(-c3ccccc3)c2=O)n1 | 0.205% (inactive) | – |
| COc1cccc(OCC(=O)Nc2ccccc2C(N)=O)c1 | – | 4.78 µM (active) |
| O=[N+]([O-])c1cc(Br)c(O)c(/C=N/Nc2nc3ccccc3s2)c1 | – | 19 µM (active) |
| N#Cc1nc(/C=C/c2ccc(F)cc2)oc1NC1CCCCC1 | 5.61% (inactive) | – |
| Cc1cccc(N2CCN(C(=O)c3cnc(N4CCCC4)nc3C)CC2)c1C | 2.04% (inactive) | – |
| Cc1ccc(-n2nc(CO)c(C(=O)NCCc3ccccc3)n2)cc1 | -0.322% (inactive) | – |
| CCCc1cc(=O)oc2c(C)c(OCC(=O)N3CCC(C(=O)O)CC3)ccc12 | 3.56% (inactive) | – |
| Cc1cccc(C(=O)c2cccc(C)c2)c1 | -15.9% (inactive) | – |
| Cc1ccc(O)c(NC(=O)c2cc(-c3ccco3)on2)c1 | – | 6.01 µM (active) |
| COc1cc(/C=N\Nc2nc(-c3cccs3)c(NC(C)=O)s2)ccc1O | – | 7.57 µM (active) |
| O=C(Nc1ccc(F)cc1F)c1cnn(-c2ccc(F)cc2)c1-n1cccc1 | 0.499% (inactive) | – |
| COc1cccc(C(=O)Nc2ccc(-c3cc(C(F)(F)F)nn3-c3ccccc3)cc2)c1 | 3.97% (inactive) | – |
| Cc1ccc(Cl)c(NC(=O)CN2CCN(C=O)CC2)c1 | -0.796% (inactive) | – |
| CCOc1ccc(NC(=S)N2CCCCCC2)cc1 | -7.6% (inactive) | – |

| Structure (SMILES) | activity change, negative = inhibition | Potency |
| --- | --- | --- |
| CCS(=O)(=O)N1CCc2cc(C(=O)NCc3ccc(C)cc3)ccc21 | -5.13% (inactive) | – |
| Cc1cc(C)cc(NC(=O)C(OC(=O)c2ccc(O)cc2)c2ccccc2)c1 (centres undefined) | -0.427% (inactive) | – |
| CCSc1nnc2c(n1)OC(c1ccc(OCC(=O)O)cc1)Nc1ccccc1-2 (centres undefined) | -13.1% (inactive) | – |
| C/C(Cc1ccccc1)=N\NC(=O)CNC(=O)c1ccc2c(c1)OCCO2 | -18% (inactive) | – |
| CCOC(=O)N/N=C/c1cccnc1 | 6.17% (inactive) | – |
| O=C(NCCS(=O)(=O)N1CCN(c2ccccc2)CC1)c1ccco1 | 2.07% (inactive) | – |
| CNS(=O)(=O)c1cccc(C(=O)OCC(=O)N2c3ccccc3NC(=O)C2(C)C)c1 | 8.6% (inactive) | – |
| O=C(/C=C/c1ccc(Cl)cc1)NCCCn1ccnc1 | -9.77% (inactive) | – |
| Cc1cc(Nc2ccccc2)n(C(=O)c2ccc(N)cc2)n1 | – | 9.53 µM (active) |
| O=C(N/N=C/c1ccc([N+](=O)[O-])o1)c1cn(-c2ccccc2)nc1-c1ccc(F)cc1 | -9.76% (inactive) | – |
| Cc1ccccc1CN1CCN(C(=O)c2cccc(F)c2)CC1 | 4.88% (inactive) | – |
| CCOc1ccccc1NC(=O)Cn1c(=O)n(Cc2ccco2)c(=O)c2sc3ccccc3c21 | 2.58% (inactive) | – |
| Cc1ccc(-n2c(SCC(=O)Nc3ccc4c(c3)OCO4)nnc2-c2ccoc2C)cc1 | -0.842% (inactive) | – |
| COC(=O)c1cccc(C(=O)N2CCCC(Nc3ccc4c(c3)OCCO4)C2)c1 (centres undefined) | -1.7% (inactive) | – |
| Cc1ccc(C)c(N2CCN(C(c3ccccc3)c3nnc(-c4ccccc4)o3)CC2)c1 (centres undefined) | -0.488% (inactive) | – |
| Cc1ccc(OS(=O)Nc2cccc3nccnc23)cc1 (centres undefined) | -1.56% (inactive) | – |
| O=C(COc1ccccc1Cl)N1CCCCCCC1 | 3.49% (inactive) | – |
| Cc1ccc(C(=O)OCC(=O)NCc2cc(C)c(O)c(C)c2)cc1S(=O)(=O)N1CCCCC1 | -2.52% (inactive) | – |
| COc1ccc(NC(=O)Cn2c(=O)cc(C)c3c(C)nn(-c4cccc(Cl)c4C)c32)cc1OC | 4.01% (inactive) | – |
| COc1ccc(C(=O)C2CCCN(S(=O)(=O)c3cccc(C)c3)C2)c(C)c1 (centres undefined) | 5.75% (inactive) | – |
| CC(=O)NCC(=O)N(Cc1ccco1)C1(C(=O)NC2CCCC2)CCCCC1 | -1.26% (inactive) | – |
| O=C(Nc1cc2ccccc2oc1=O)C1CCCCC1 | – | 2.39 µM (active) |
| CC(=O)c1sc(NC(=O)c2ccc(C)cc2)nc1C | – | 1.9 µM (active) |
| COc1ccc(-n2c(SCC(=O)Nc3ccc(Cl)c(C)c3)nc3n[nH]c(C)c3c2=N)cc1 | -0.344% (inactive) | – |
| COc1ccc(NC(=O)Cn2cc(C(=O)c3ccncc3)c(=O)c3cc(C)ccc32)cc1Cl | 5.88% (inactive) | – |
| O=C(Nc1cccc2ncccc12)c1ccc(-c2ccc(Cl)cc2Cl)o1 | – | 12 µM (active) |

| Structure (SMILES) | activity change, negative = inhibition | Potency |
| --- | --- | --- |
| CCC(=O)N1CCc2cc(Br)cc(S(=O)(=O)NCc3ccc(Cl)cc3)c21 | -8.46% (inactive) | – |
| COc1ccccc1N1CCN(C(=O)C2Cc3ccccc3CN2C(=O)c2ccco2)CC1 (centres undefined) | 3.04% (inactive) | – |
| CCC1CCCCN1S(=O)(=O)c1ccc(NC(=O)c2cc(=O)c3ccccc3o2)cc1 (centres undefined) | -1.88% (inactive) | – |
| CC(NC(=O)COC(=O)c1cc(=O)[nH]c2ccccc12)c1ccccc1 (centres undefined) | -7.16% (inactive) | – |
| COC(=O)c1cc(NC(=O)c2sc3ccccc3c2Cl)cc(C(=O)OC)c1 | 5.83% (inactive) | – |
| Cc1cccnc1CCNC(=O)C1CCC(=O)N(Cc2cccc(F)c2)C1 (centres undefined) | 1.04% (inactive) | – |
| Cc1ccc(CSc2ccc(S(=O)(=O)N3CCCCC3)cn2)cc1 | 4.03% (inactive) | – |
| CCOC(=O)N1CCN(C(=O)COc2ccc3oc4c(c3c2)CCCC4)CC1 | -16.5% (inactive) | – |
| CC(C)CC(=O)Nc1ccc(Cc2ccncc2)cc1 | -0.47% (inactive) | – |
| CC(=O)c1c(C)n(S(=O)(=O)c2ccc(Cl)cc2)c2ccc(NS(=O)(=O)c3ccc(Cl)cc3)cc12 | 0.804% (inactive) | – |
| Cc1cccc(-n2ccnc2SCC(=O)Nc2cc(C(F)(F)F)ccc2Cl)c1 | -5.71% (inactive) | – |
| c1ccc(-n2ncc3c(N4CCCC4)ncnc32)cc1 | – | 4.26 µM (active) |
| COc1ccc(/C=C2/C(=O)OCc3cc(OC)c(OC)cc32)c(OC)c1 | – | 12 µM (active) |
| O=C(NCCS(=O)(=O)N1CCN(c2ccc(F)cc2)CC1)c1ccccc1Br | -0.513% (inactive) | – |
| CCCNC(=O)c1ccc2c(c1)ncn2-c1ccc(C)cc1C | 1.1% (inactive) | – |
| O=C1C=C(c2ccnc3cc(Cl)ccc23)C[C@@H](c2ccc3c(c2)OCO3)C1 | 2.17% (inactive) | – |
| Cc1ccc(NC(=O)c2cc3ccccc3o2)cc1 | – | 3.38 µM (active) |
| CCOc1ccc(-n2c(C)nc3c(cnn3-c3ccc(C)cc3)c2=O)cc1 | 6.57% (inactive) | – |
| Cc1ccc(C(=O)N2c3ncnn3C3(CCCCC3)[C@@H]3CCCC[C@@H]32)cc1 | -11.4% (inactive) | – |
| CCOC(=O)c1ccc(NC(=O)CNC(=O)c2ccco2)cc1 | 0.021% (inactive) | – |
| O=C(CSc1nc2ccccc2[nH]1)Nc1nc(-c2ccccc2)c(-c2ccccc2)o1 | -1.43% (inactive) | – |
| C=CCC(NC(=O)Cc1ccccc1)C(=O)NCCC (centres undefined) | -1.36% (inactive) | – |
| COc1ccccc1N1CCN(/N=C\C(Br)=C\c2ccccc2)CC1 | – | 16.9 µM (active) |
| Cn1nc(-c2ccccc2)c(-c2ccccc2)c(C(=O)Nc2ccc(S(N)(=O)=O)cc2)c1=O | -7.51% (inactive) | – |
| O=c1c2cc(Br)ccc2nc(-c2cccc(Cl)c2)n1O | -2.13% (inactive) | – |
| COC(=O)Cc1cc(=O)n(-c2nc3ccccc3s2)[nH]1 | – | 16.9 µM (active) |

| Structure (SMILES) | activity change, negative = inhibition | Potency |
| --- | --- | --- |
| COc1ccc(/C(N)=N/OC(=O)Cc2ccccc2)cc1 | – | 19 µM (active) |
| FC(F)(F)c1cccc(N/N=C/c2ccccc2)c1 | – | 12 µM (active) |
| O=C(CN1CCSc2ccccc21)N1CCN(c2ccccc2)CC1 | -5.65% (inactive) | – |
| COc1cc(/C=C(/NC(=O)c2ccc(Cl)cc2Cl)C(=O)O)cc(OC)c1OC | 0.539% (inactive) | – |
| CN(C)c1ccnc2sc3c(=O)n(Cc4ccccc4)cnc3c12 | 3.33% (inactive) | – |
| CC(C)(C)C(=O)OCc1nc(-c2ccc(O)c(O)c2)cs1 | – | 4.26 µM (active) |
| CC(C)CCC(C)NC(=O)c1ccc2nccnc2c1 (centres undefined) | -15% (inactive) | – |
| CCCOc1ccc(NC(=O)CC2C(=O)N(c3ccccc3)C(=O)N2Cc2ccco2)cc1 (centres undefined) | -2.45% (inactive) | – |
| CCCC(=O)Nc1nc2ccc(NC(=O)c3cccnc3)cc2s1 | -20.6% (inactive) | – |
| Nc1ccc(N=Nc2ccccc2Cl)c(N)n1 | – | 6.01 µM (active) |
| COc1ccc(S(=O)(=O)N2CCN(c3ccc(F)cc3)CC2)cc1-c1noc(C)n1 | -4.3% (inactive) | – |
| CCOc1ccc2oc(C(=O)N(CC)CC(=O)Nc3ccc(NC(C)=O)cc3)c(C)c2c1 | -7.13% (inactive) | – |
| CCOC(=O)C(Cc1ccccc1)NC(=O)CCc1c(C)nc2c(c(C)nn2-c2ccc(C)c(C)c2)c1C (centres undefined) | -1.42% (inactive) | – |
| COc1ccccc1C(=O)OCC(=O)NCCNC(=O)COC(=O)c1ccccc1OC | -0.745% (inactive) | – |
| O=C(c1ccc2c(c1)N(Cc1ccccc1F)C(=O)c1ccccc1S2(=O)=O)N1CCOCC1 | -3.29% (inactive) | – |
| C=CCNc1scc(-c2ccccc2)[n+]1CC=C | – | inactive |
| O=C(CSc1nc(=O)[nH]c2c1CCCC2)Nc1cc(C(F)(F)F)ccc1Cl | -12.1% (inactive) | – |
| CCN(CC(=O)Nc1cc(Cl)ccc1C)C(=O)CSCc1ccccc1 | -2.11% (inactive) | – |
| OCCN1CCN(C(=S)c2ccc(-c3ccccc3)cc2)CC1 | -14.4% (inactive) | – |
| Cc1ccc(N2CC(c3nnc(Cc4ccccc4Cl)o3)CC2=O)cc1 (centres undefined) | 3.35% (inactive) | – |
| COc1ccc(NC(=O)c2ccc(C#CC(C)(C)O)cc2)cc1 | -18.6% (inactive) | – |
| COc1ccc(NC(=O)c2sc(N)nc2-c2ccccc2)cc1 | -6.15% (inactive) | – |
| Cc1cccc(C(=O)NNC(=O)CSc2nnc(C(C)C)n2C)c1 | 0.258% (inactive) | – |
| O=C(/C=C/c1ccccc1[N+](=O)[O-])OC1CCCCC1=O (centres undefined) | – | 15.1 µM (active) |
| Cc1nnc(N2CCCC(C(=O)NCCN(C)C)C2)c2nn(-c3ccccc3)c(C)c12 (centres undefined) | -2.09% (inactive) | – |
| Cc1cc2c(cc3c(SCc4cccc(Cl)c4)nnc(C)n32)o1 | -12.8% (inactive) | – |
